Reference: PubChem BioAssay (NCATS)
Records with an inconclusive call do not appear. Calls of active or inactive are those of the source. Calls come from the whole dose curve; as a rule, active = well fitted inhibition curve with a large enough effect; inconclusive = small, poorly fitted or top-dose-only effect; inactive = flat fitted curve, though single readings scatter.

Columns and labels:
Assay in all cases: qHTS profiling for inhibitors of Plasmodium falciparum proliferation (AID 504749); note: nearly all actives have a fitted effect of over 60% in size
Settings in all cases: P. falciparum in erythrocytes, SYBR Green DNA, 72 h; series mostly up to 28.7 µM
[1] = tested on: CP291
How it was run: (§1)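 Readout was DNA-dye fluorescence from lysed cultures, ex 485/em 535 nm. Parasitized red cells had grown 72 h with compound; data scaled between 0.29 uM artemisinin and DMSO wells and corrected using vehicle-only plates.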

[2] = tested on: CP297
How it was run: as §1

[3] = tested on: CP305
How it was run: as §1

[4] = tested on: CP315
How it was run: as §1

[5] = tested on: CP325
How it was run: as §1

[6] = tested on: CP329
How it was run: as §1

[7] = tested on: CP335
How it was run: as §1

[8] = tested on: DFO2036
How it was run: as §1

[9] = tested on: DIV14
How it was run: as §1

[10] = tested on: DIV17
How it was run: as §1

[11] = tested on: DIV30
How it was run: as §1

[12] = tested on: Dd2
How it was run: as §1

[13] = tested on: ECU
How it was run: as §1

[14] = tested on: FAB9
How it was run: as §1

[15] = tested on: GB4
How it was run: as §1

[16] = tested on: HB3
How it was run: as §1

[17] = tested on: ICS
How it was run: as §1

[18] = tested on: JCK
How it was run: as §1

[19] = tested on: N140
How it was run: as §1

[20] = tested on: P93_24
How it was run: as §1

Measured: Potency
Potency is the fitted concentration of half-maximal effect.

C/C=C/C=C/C(=O)O
not listed: [20]
inactive: all other assays above

O[C@@H]([C@H](O)[C@H](O)CBr)[C@H](O)CBr
inactive: all assays above

CCCOC(=O)c1ccccc1O
inactive: all assays above

CS(=O)(=O)OCC(O)C(O)COS(C)(=O)=O (centres undefined)
inactive: all assays above

O=C(O)COc1ccccc1/C=N/NC(=O)c1ccncc1
inactive: all assays above

C=Cc1ccc(S(=O)(=O)O)cc1
inactive: all assays above

c1ccc2ccccc2c1
inactive: all assays above

CCN(CC)CCOC(=O)c1cccnc1
inactive: all assays above

CCCCC[C@H](O)/C=C/[C@H]1[C@H](O)CC(=O)[C@@H]1C/C=C\CCCC(=O)O
inactive: all assays above

O=P(O)(O)O
inactive: all assays above

COc1cc(S(C)=O)ccc1-c1nc2ncccc2[nH]1 (centres undefined)
inactive: all assays above

CCN(CC)C(=S)S
inactive: all assays above

COC(=O)C(CN)c1c[nH]c2ccc(OC)cc12 (centres undefined)
inactive: all assays above

O=c1[nH]c(=O)n([C@H]2C[C@H](O)[C@@H](CO)O2)cc1/C=C/Br
inactive: all assays above

F[Si-2](F)(F)(F)(F)F
inactive: all assays above

[O]=[Bi][O][Bi]=[O]
inactive: all assays above

OCCCNc1ccccc1
inactive: all assays above

Nc1ncnc2c1ncn2[C@H]1CC[C@@H](CO)O1
inactive: all assays above

CCN(CC)C(=O)c1cccnc1
inactive: all assays above

CO
inactive: all assays above

C=CCCCCCCCCC(=O)OC
inactive: all assays above

CC(=O)Oc1cccc(C(=O)O)c1OC(C)=O
inactive: all assays above

CC/C=C\C/C=C\C/C=C\C/C=C\C/C=C\CCCC(=O)O
inactive: all assays above

NCC(O)CC(=O)O (centres undefined)
inactive: all assays above

CCCCC(CC)CCC(CC(C)C)OS(=O)(=O)O (centres undefined)
inactive: all assays above

CCCCO
inactive: all assays above

COc1ccc(/C=C/C(=O)O)cc1
inactive: all assays above

CN1CCC(OC(=O)C(Oc2ccc(Cl)cc2)Oc2ccc(Cl)cc2)CC1
inactive: all assays above

Cc1ccccn1
inactive: all assays above

O=C1c2ccccc2C(=O)C1c1ccc(F)cc1
inactive: all assays above

O=C(NCCNCC(O)COc1ccc(O)cc1)N1CCOCC1 (centres undefined)
inactive: all assays above

O=C1N=C2SCCN2C(=O)C1Cc1ccc(Cl)cc1 (centres undefined)
inactive: all assays above

CN[C@@H]1[C@H](O[C@H]2[C@H](O[C@H]3[C@H](O)[C@@H](O)[C@H](N=C(N)N)[C@@H](O)[C@@H]3N=C(N)N)O[C@@H](C)[C@]2(O)C=O)O[C@@H](CO)[C@H](O)[C@H]1O
inactive: all assays above

CC(C)[C@H](N)C(=O)OCC(CO)OCn1cnc2c(=O)[nH]c(N)nc21 (some centres undefined)
inactive: all assays above

CN=C1C=CC(=C(c2ccc(N(C)C)cc2)c2ccc(N(C)C)cc2)C=C1
active: [1] 1070 nM | [2] 1070 nM | [3] 953 nM | [4] 1070 nM | [5] 953 nM | [6] 757 nM | [7] 301 nM | [8] 398 nM | [9] 1510 nM | [10] 1510 nM | [11] 1690 nM | [12] 282 nM | [13] 891 nM | [14] 1120 nM | [15] 675 nM | [16] 1000 nM | [17] 398 nM | [18] 2510 nM | [19] 708 nM | [20] 891 nM

CCCCCCCCCCCCCC(=O)OCC(COP(=O)([O-])OCC[N+](C)(C)C)OC(=O)CCCCCCCCCCCCC (centres undefined)
inactive: all assays above

OCC1(CO)COC(C(Cl)(Cl)Cl)OC1
inactive: all assays above

S=C=Nc1ccc(N=C=S)cc1
inactive: all assays above

NCCN
inactive: all assays above

COc1ccc(/C=N/NC(=O)c2ccncc2)c(C(=O)O)c1OC
inactive: all assays above

CC(=O)N[C@@H]1C(O[C@H]2O[C@H](C(=O)O)C(O)[C@H](O)[C@H]2O)[C@H](O)[C@@H](CO)O[C@H]1O[C@@H]1C(C(=O)O)O[C@@H](O[C@H]2[C@H](O)[C@@H](CO)OC(O)[C@@H]2NC(C)=O)[C@H](O)[C@H]1O (some centres undefined)
inactive: all assays above

O=C(O)c1ccc(NC(=O)[C@H](Cc2ccc(O)cc2)NC(=O)c2ccccc2)cc1
inactive: all assays above

Cc1ncc(C[n+]2csc(CCOP(=O)(O)O)c2C)c(N)n1
inactive: all assays above

OC[C@H]1O[C@@](CO)(O[C@H]2O[C@H](CO)[C@@H](O)[C@H](O)[C@H]2O)[C@@H](O)[C@@H]1O
inactive: all assays above

Cc1ncc(COP(=O)(O)O)c(CN)c1O
inactive: all assays above

Cc1cc(=O)c(C(=O)N[C@@H](C(=O)N[C@@H]2C(=O)N3C(C(=O)O)=C(CSc4nnnn4C)CS[C@H]23)c2ccc(O)cc2)c[nH]1
inactive: all assays above

O=P(O)(O)OP(=O)(O)OP(=O)(O)O
inactive: all assays above

CC1=C(/C=C/C(C)=C/C=C/C(C)=C/C(=O)Oc2c(C)c(C)c3c(c2C)CC[C@@](C)(CCC[C@H](C)CCC[C@H](C)CCCC(C)C)O3)C(C)(C)CCC1
inactive: all assays above

CCCCCCCCCCCC(=O)OCC(O)CO (centres undefined)
inactive: all assays above

O=C(/C=C/c1cccc(F)c1)NC1CC1
inactive: all assays above

NC(=S)NS(=O)(=O)c1ccc(N)cc1
inactive: all assays above

CC/C(=C(/CC)c1ccc(OP(=O)(O)O)cc1)c1ccc(OP(=O)(O)O)cc1
inactive: all assays above

Cc1cc(-c2ccc(N=Nc3ccc4c(S(=O)(=O)O)cc(S(=O)(=O)O)c(N)c4c3O)c(C)c2)ccc1N=Nc1ccc2c(S(=O)(=O)O)cc(S(=O)(=O)O)c(N)c2c1O
inactive: all assays above

O=C(O)[C@H]1C(=CCO)O[C@H]2CC(=O)N12
inactive: all assays above

CC1=CCC2CC1C2(C)C (centres undefined)
inactive: all assays above
